# Measured values published in PubChem BioAssay (EPA / NIEHS).
# Inconclusive results are not listed. Active and inactive are the calls of the source. How the source made its calls, unless noted: active means hit-call score of the fitted dose curve at least 0.9, where 1 is the maximum; inactive means score below 0.9.
# Columns and labels:
# [1] = molecular target: Paired box protein Pax-6 (Homo sapiens) (UniProt P26367); assay: ATG_Pax6_CIS: Attagene CIS-FACTORIAL HepG2 Assay for human Paired Box 6 (PAX6) (AID 2282956); conditions: HepG2 CIS-FACTORIAL PAX6 reporter transcription, RNA readout; actives raise or lower the signal
# In short: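 HepG2 cells transiently transfected with cis-promoter-driven multiplexed reporter units sensing endogenous transcription factor activity; 24 h chemical exposure. Reporter mRNA quantified by RT-PCR, 6-FAM labelling, HpaI digestion and capillary electrophoresis; bidirectional fit versus DMSO baseline.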
# [2] = ATG_PXRE_CIS: Attagene CIS-FACTORIAL HepG2 Assay for human Pregnane X Receptor Element (PXRE) (AID 2282957); conditions: HepG2 Attagene CIS-FACTORIAL PXRE reporter, mRNA; actives raise or lower the signal
# In short: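 Cells: HepG2, transiently transfected reporter units under cis promoter control. Exposure: 24 h. Detection: reporter mRNA via RT-PCR/CE fluorescence; bidirectional fitting, DMSO-referenced.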
# [3] = ATG_PPRE_CIS: Attagene CIS-FACTORIAL HepG2 Assay for human Peroxisome Proliferator-activated Response Element (PPRE) (AID 2282958); conditions: HepG2 PPRE cis-element reporter, Attagene transcription factor profiling; actives raise or lower the signal
# In short: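 In this cell-based multiplex, a PPRE cis element drives a reporter sequence in transiently transfected HepG2 cells. Following 24 h treatment, labeled cDNA amplicons are sized and quantified by capillary electrophoresis, with DMSO defining baseline.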
# [4] = ATG_RORE_CIS: Attagene CIS-FACTORIAL HepG2 Assay for human RAR-related Orphan Receptor Element (RORE) (AID 2282959); conditions: HepG2 Attagene cis-factorial RORE reporter, mRNA; actives raise or lower the signal
# In short: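 Endogenous factor activity at a cis response element is read as reporter transcript levels in HepG2 cells, 24 h post-dose. Transcripts are quantified by RT-PCR with capillary electrophoresis, and data fitted in both directions against DMSO.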
# [5] = ATG_Sox_CIS: Attagene CIS-FACTORIAL HepG2 Assay for human SRY-box transcription factor (SOX) (AID 2282960); conditions: HepG2 Attagene cis-factorial SOX reporter, mRNA; actives raise or lower the signal
# In short: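 Measures mRNA induction of a SOX1-associated reporter in HepG2 after 24 h dosing. Fluorescently labelled RT-PCR fragments are separated by capillary electrophoresis, and gain or loss relative to DMSO control is fitted.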
# [6] = molecular target: Transcription factor Sp1 (Homo sapiens) (UniProt P08047); assay: ATG_Sp1_CIS: Attagene CIS-FACTORIAL HepG2 Assay for human Specificity Protein 1 (Sp1) (AID 2282961); conditions: HepG2 Sp1 cis-reporter transcription, actives raise or lower the signal
# In short: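 Cells: HepG2, transiently transfected with cis-regulated multiplexed reporters. Exposure: 24 h. Detection: reporter transcripts amplified, fluorescently labeled, restriction-digested and sized by capillary electrophoresis. Analysis: bidirectional fit relative to DMSO.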
# [7] = ATG_SREBP_CIS: Attagene CIS-FACTORIAL HepG2 Assay for human Sterol Regulatory Element Binding (SREBP) (AID 2282962); conditions: HepG2 Attagene cis-factorial SREBP reporter, mRNA; actives raise or lower the signal
# In short: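 HepG2 cells transiently transfected with multiplexed cis-promoter reporter units sensing endogenous transcription factors; reporter mRNA measured 24 h after dosing by RT-PCR, 6-FAM labeling, HpaI digestion and capillary electrophoresis. Bidirectional fit versus DMSO.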
# [8] = molecular target: Signal transducer and activator of transcription 3 (Homo sapiens) (UniProt P40763); assay: ATG_STAT3_CIS: Attagene CIS-FACTORIAL HepG2 Assay for human Signal Transducer and Activator of Transcription 3 (STAT3) (AID 2282963); conditions: HepG2, Attagene cis-factorial STAT3 reporter transcription; actives raise or lower the signal
# In short: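 HepG2 cells transiently transfected with multiple cis-element-driven reporter units report endogenous transcription factor activity. After 24 h compound exposure, reporter mRNA is measured by RT-PCR, 6-FAM labelling, HpaI digestion and capillary electrophoresis. Fitted bidirectionally versus DMSO.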
# [9] = ATG_TCF_b_cat_CIS: Attagene CIS-FACTORIAL HepG2 Assay for human T-Cell-Factor with beta-catenin (TCF/b-cat) (AID 2282965); conditions: HepG2 TCF/beta-catenin cis-reporter transcription, actives raise or lower the signal
# In short: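 HepG2 cells transiently transfected with cis-promoter-driven multiplexed reporter units; reporter mRNA measured 24 h after dosing by RT-PCR, FAM labelling, HpaI digestion and capillary electrophoresis. Bidirectional fitting relative to DMSO baseline.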
# [10] = ATG_TAL_CIS: Attagene CIS-FACTORIAL HepG2 Assay for human TAL Basal Promoter (AID 2282966); conditions: HepG2 Attagene cis-factorial TAL promoter reporter; actives raise or lower the signal;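 further: background control endpoint measuring basal TAL promoter reporter mRNA not a specific factor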
# In short: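 RT-PCR plus capillary electrophoresis quantifies reporter mRNA induction in transiently transfected HepG2 cells after 24 h chemical treatment. DMSO serves as negative control and baseline for bidirectional fitting.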
# [11] = ATG_TGFb_CIS: Attagene CIS-FACTORIAL HepG2 Assay for human Transforming Growth Factor (TGF) (AID 2282967); conditions: HepG2 Attagene CIS TGFb reporter, mRNA transcription; actives raise or lower the signal
# In short: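 Multiplexed cis-reporter HepG2 system, 24 h treatment; mRNA induction read by fluorescence after RT-PCR and CE; DMSO negative control, bidirectional curve fitting.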
# [12] = ATG_VDRE_CIS: Attagene CIS-FACTORIAL HepG2 Assay for human Vitamin D Receptor Element (VDRE) (AID 2282968); conditions: HepG2 VDRE cis-reporter transcription, actives raise or lower the signal
# In short: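 Transiently transfected HepG2 cells carrying cis-regulated reporter transcription units were exposed for 24 h. Reporter mRNA was measured by RT-PCR with fluorescent labelling and capillary electrophoresis, and fitted in both directions against DMSO.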
# [13] = molecular target: Nuclear receptor subfamily 1 group I member 3 (Homo sapiens) (UniProt Q14994); assay: ATG_CAR_TRANS: Attagene TRANS-FACTORIAL HepG2 Assay for human Constitutive Androstane Receptor (CAR) (AID 2282969; active means hit-call score of the fitted dose curve at least 0.9, where 1 is the maximum;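 further: activators raise reporter mRNA above DMSO so AC50 marks induction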); conditions: HepG2 Attagene TRANS-FACTORIAL CAR reporter
# In short: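 HepG2 cells transiently transfected with GAL4-UAS reporter units; TRANS format reads activity of exogenous chimeric NR-Gal4 protein. After 24 h dosing, reporter mRNA quantified by RT-PCR, 6-FAM labelling and capillary electrophoresis; gain of signal fitted against DMSO.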
# [14] = molecular target: X-box-binding protein 1 (Homo sapiens) (UniProt P17861); assay: ATG_Xbp1_CIS: Attagene CIS-FACTORIAL HepG2 Assay for human X-box Binding Protein 1 (XBP1) (AID 2282972); conditions: HepG2 XBP1 cis-element reporter, Attagene multiplex; actives raise or lower the signal
# In short: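 HepG2 cells transiently transfected with multiple cis-element reporter units report endogenous TF activity; 24 h exposure, then reporter mRNA measured by RT-PCR, 6-FAM labelling, HpaI digestion and capillary electrophoresis. Bidirectional fitting versus DMSO.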
# [15] = ATG_M_19_TRANS: Attagene TRANS-FACTORIAL HepG2 Assay for M19 Transcription Factor (Internal Marker) (AID 2282974; active means hit-call score of the fitted dose curve at least 0.9, where 1 is the maximum); conditions: HepG2 Attagene TRANS-FACTORIAL M19 internal marker reporter
# In short: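 Reporter mRNA induction was measured in transfected HepG2 cells 24 h after dosing. Endpoint fitted upward relative to DMSO and serves as a background control within the multiplexed TRANS panel.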
# [16] = ATG_GAL4_TRANS: Attagene TRANS-FACTORIAL HepG2 Assay for GAL4 (Internal Marker) (AID 2282976; active means hit-call score of the fitted dose curve at least 0.9, where 1 is the maximum); conditions: HepG2 Attagene TRANS GAL4 internal marker reporter
# In short: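 In transfected human HepG2 liver cells dosed 24 h, GAL4 reporter mRNA serves as a baseline marker. Detection by RT-PCR with fluorescent capillary electrophoresis, activity fitted upward relative to DMSO.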
# [17] = molecular target: Estrogen-related receptor gamma (Homo sapiens) (UniProt P62508); assay: ATG_ERRg_TRANS: Attagene TRANS-FACTORIAL HepG2 Assay for human Estrogen-Related Receptor gamma (ERRg) (AID 2282977; active means hit-call score of the fitted dose curve at least 0.9, where 1 is the maximum;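 further: hits increase reporter signal over DMSO so potencies reflect activators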); conditions: HepG2 Attagene TRANS reporter, ERRg transactivation
# In short: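 HepG2 cells transiently transfected with multiplexed GAL4-UAS reporter units driven by chimeric NR-Gal4 proteins; 24 h exposure. Reporter mRNA quantified by RT-PCR, fluorescent labelling, HpaI digestion and capillary electrophoresis; gain of signal vs DMSO.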
# [18] = ATG_TA_CIS: Attagene CIS-FACTORIAL HepG2 Assay for human TA Basal Promoter (AID 2282964); conditions: HepG2 Attagene CIS-factorial TA basal promoter reporter; actives raise or lower the signal
# In short: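 Cis-factorial format in HepG2: reporters report endogenous factors, not chimeric Gal4 fusions. After 24 h treatment, reporter transcripts were measured by RT-PCR-capillary electrophoresis fluorescence, analysed bidirectionally versus DMSO.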
# [19] = molecular target: Estrogen receptor (Homo sapiens) (UniProt P03372); assay: ATG_ERa_TRANS: Attagene TRANS-FACTORIAL HepG2 Assay for human Estrogen Receptor alpha (ERa) (AID 2282970; active means hit-call score of the fitted dose curve at least 0.9, where 1 is the maximum); conditions: HepG2 Attagene TRANS ERa GAL4 reporter, mRNA
# In short: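 Cells: HepG2, transiently transfected. Construct: GAL4-UAS reporter units regulated by exogenous NR-Gal4 chimeras. Time: 24 h. Detection: reporter mRNA by RT-PCR, capillary electrophoresis, fluorescence. Baseline: DMSO, upward fitting.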
# [20] = molecular target: Steroid hormone receptor ERR1 (Homo sapiens) (UniProt P11474); assay: ATG_ERRa_TRANS: Attagene TRANS-FACTORIAL HepG2 Assay for human Estrogen-Related Receptor alpha (ERRa) (AID 2282971; active means hit-call score of the fitted dose curve at least 0.9, where 1 is the maximum); conditions: HepG2 Attagene TRANS reporter, ERRa transactivation
# In short: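 Reporter transcripts from ERRa-Gal4 chimera activity measured in transiently transfected human HepG2 cells 24 hours after dosing, using RT-PCR with 6-FAM primer extension, HpaI digestion and capillary electrophoresis; DMSO is baseline.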
# Sequence of Transcription factor Sp1 (Homo sapiens) (P08047 whole entry, looked up): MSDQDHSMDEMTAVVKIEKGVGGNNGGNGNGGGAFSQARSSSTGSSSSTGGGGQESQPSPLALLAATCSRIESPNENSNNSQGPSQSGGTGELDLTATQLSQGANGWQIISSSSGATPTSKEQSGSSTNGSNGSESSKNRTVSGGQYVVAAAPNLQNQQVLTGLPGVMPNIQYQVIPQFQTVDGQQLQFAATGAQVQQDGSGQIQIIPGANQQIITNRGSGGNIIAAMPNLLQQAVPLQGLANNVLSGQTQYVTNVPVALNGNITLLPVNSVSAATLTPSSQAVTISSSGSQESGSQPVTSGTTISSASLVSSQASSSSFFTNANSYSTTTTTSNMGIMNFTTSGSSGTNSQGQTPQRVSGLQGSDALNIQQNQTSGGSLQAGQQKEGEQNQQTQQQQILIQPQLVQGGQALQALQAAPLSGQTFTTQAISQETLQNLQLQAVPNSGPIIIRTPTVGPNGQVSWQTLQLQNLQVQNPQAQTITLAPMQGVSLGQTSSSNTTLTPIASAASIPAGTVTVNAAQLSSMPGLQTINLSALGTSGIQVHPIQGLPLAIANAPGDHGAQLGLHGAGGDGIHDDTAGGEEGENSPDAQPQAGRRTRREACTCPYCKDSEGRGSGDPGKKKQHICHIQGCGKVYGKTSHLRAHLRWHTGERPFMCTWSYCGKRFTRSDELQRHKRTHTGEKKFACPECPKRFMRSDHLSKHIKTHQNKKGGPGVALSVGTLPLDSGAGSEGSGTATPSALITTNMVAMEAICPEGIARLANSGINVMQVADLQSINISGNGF
# Sequence of Paired box protein Pax-6 (Homo sapiens) (P26367 whole entry, looked up): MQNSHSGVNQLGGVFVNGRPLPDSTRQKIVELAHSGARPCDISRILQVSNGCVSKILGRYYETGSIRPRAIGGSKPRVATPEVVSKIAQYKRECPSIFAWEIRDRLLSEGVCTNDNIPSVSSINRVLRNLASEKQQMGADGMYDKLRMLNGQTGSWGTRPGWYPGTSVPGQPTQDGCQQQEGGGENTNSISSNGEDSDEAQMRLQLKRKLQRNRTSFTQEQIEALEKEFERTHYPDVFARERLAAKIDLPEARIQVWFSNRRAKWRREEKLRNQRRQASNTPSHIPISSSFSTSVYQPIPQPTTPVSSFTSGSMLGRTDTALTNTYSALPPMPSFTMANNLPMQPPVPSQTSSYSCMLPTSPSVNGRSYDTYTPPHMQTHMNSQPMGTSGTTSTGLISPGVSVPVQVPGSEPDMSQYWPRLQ
# Sequence of Signal transducer and activator of transcription 3 (Homo sapiens) (P40763 whole entry, looked up): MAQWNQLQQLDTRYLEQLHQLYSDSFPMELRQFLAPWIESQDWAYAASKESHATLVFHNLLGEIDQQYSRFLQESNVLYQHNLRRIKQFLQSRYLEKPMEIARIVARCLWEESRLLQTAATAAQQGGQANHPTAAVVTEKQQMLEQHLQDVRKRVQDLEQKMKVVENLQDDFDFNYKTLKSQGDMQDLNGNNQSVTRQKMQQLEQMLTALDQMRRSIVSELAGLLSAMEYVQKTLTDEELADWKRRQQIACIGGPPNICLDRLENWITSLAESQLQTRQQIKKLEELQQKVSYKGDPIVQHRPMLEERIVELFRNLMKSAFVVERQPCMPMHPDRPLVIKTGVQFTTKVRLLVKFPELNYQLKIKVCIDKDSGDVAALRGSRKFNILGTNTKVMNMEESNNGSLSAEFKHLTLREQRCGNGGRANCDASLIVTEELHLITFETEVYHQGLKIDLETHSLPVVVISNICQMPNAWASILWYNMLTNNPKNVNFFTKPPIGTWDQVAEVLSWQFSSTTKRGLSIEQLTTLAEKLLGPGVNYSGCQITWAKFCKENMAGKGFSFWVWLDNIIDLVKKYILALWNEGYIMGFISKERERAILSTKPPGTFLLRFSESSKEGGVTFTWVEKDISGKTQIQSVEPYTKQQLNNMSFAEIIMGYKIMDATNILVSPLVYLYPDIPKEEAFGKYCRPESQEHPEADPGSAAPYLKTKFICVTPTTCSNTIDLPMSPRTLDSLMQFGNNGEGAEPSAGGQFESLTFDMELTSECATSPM
# Sequence of Nuclear receptor subfamily 1 group I member 3 (Homo sapiens) (Q14994 whole entry, looked up, the tested form may be a part): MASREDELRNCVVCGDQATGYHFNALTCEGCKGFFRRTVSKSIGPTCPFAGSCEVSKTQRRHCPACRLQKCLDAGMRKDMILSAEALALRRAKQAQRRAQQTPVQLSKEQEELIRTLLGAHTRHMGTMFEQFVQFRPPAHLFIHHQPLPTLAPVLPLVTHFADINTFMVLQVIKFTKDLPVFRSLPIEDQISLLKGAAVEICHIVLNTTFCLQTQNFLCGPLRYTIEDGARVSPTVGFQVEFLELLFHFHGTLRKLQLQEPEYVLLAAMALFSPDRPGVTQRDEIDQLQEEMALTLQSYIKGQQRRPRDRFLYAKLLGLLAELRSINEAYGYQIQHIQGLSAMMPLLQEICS
# Sequence of X-box-binding protein 1 (Homo sapiens) (P17861 whole entry, looked up): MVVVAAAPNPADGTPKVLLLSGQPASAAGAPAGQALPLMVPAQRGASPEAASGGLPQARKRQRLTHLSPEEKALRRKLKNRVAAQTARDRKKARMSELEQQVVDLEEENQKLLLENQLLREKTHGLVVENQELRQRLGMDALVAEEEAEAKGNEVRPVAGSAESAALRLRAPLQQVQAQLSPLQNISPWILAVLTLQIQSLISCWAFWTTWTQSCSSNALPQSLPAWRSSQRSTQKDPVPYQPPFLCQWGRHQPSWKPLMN
# Sequence of Estrogen receptor (Homo sapiens) (P03372 whole entry, looked up, the tested form may be a part): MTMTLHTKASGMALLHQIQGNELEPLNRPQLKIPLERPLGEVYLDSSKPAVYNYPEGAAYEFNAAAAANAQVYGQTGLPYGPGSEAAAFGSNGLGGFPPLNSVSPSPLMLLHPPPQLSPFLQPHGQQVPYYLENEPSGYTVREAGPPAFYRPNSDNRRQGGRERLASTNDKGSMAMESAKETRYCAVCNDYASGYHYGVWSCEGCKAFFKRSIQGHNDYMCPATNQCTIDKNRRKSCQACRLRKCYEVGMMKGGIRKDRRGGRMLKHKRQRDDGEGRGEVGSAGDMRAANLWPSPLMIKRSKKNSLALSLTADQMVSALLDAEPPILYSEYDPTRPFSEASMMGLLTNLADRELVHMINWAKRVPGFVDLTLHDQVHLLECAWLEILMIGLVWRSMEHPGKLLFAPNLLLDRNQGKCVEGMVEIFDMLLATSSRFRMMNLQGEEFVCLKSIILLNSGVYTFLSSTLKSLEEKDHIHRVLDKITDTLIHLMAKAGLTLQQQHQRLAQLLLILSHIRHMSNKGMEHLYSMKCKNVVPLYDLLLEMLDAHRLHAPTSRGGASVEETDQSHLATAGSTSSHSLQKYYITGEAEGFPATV
# Sequence of Estrogen-related receptor gamma (Homo sapiens) (P62508 whole entry, looked up, the tested form may be a part): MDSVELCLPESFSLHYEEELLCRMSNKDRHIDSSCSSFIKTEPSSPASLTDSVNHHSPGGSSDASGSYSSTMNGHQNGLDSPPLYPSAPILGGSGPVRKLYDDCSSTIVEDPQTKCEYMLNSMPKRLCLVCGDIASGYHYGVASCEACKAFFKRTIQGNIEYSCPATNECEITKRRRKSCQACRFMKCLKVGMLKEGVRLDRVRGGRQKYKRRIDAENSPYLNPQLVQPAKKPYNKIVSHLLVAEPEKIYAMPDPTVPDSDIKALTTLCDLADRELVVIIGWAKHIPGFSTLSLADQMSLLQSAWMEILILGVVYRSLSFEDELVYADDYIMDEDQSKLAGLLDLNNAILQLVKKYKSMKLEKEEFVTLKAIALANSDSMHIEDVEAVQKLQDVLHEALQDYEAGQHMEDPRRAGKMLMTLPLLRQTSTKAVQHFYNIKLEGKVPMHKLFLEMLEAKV
# Sequence of Steroid hormone receptor ERR1 (Homo sapiens) (P11474 whole entry, looked up, the tested form may be a part): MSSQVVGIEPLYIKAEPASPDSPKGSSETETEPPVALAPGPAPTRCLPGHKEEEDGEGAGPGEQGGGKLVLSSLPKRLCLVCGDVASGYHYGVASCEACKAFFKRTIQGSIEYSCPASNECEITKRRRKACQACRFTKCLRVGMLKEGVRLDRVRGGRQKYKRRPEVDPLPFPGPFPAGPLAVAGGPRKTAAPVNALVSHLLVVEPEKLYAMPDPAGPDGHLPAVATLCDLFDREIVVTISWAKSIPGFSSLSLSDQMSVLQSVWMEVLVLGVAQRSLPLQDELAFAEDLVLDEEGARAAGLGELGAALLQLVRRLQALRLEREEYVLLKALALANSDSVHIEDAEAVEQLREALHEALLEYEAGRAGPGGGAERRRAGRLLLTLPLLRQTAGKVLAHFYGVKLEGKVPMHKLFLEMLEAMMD
smiles,measurement,setting,value
CC(=O)Nc1ccc(C)cc1C,outcome,[1],inactive
same,outcome,[2],inactive
same,outcome,[3],inactive
same,outcome,[4],inactive
same,outcome,[5],inactive
same,outcome,[6],inactive
same,outcome,[7],inactive
same,outcome,[8],inactive
same,outcome,[9],inactive
same,outcome,[10],inactive
same,outcome,[11],inactive
same,outcome,[12],inactive
same,outcome,[13],inactive
same,outcome,[14],inactive
same,outcome,[15],inactive
same,outcome,[16],inactive
same,outcome,[17],inactive
CC(=O)C(C)=O,outcome,[1],inactive
same,AC50,[2],26.5 µM (active)
same,outcome,[3],inactive
same,outcome,[4],inactive
same,outcome,[5],inactive
same,outcome,[6],inactive
same,outcome,[7],inactive
same,outcome,[8],inactive
same,outcome,[18],inactive
same,outcome,[9],inactive
same,outcome,[10],inactive
same,outcome,[11],inactive
same,outcome,[14],inactive
CC(C)c1cccc(O)c1,outcome,[1],inactive
same,AC50,[2],28.4 µM (active)
same,outcome,[3],inactive
same,outcome,[4],inactive
same,outcome,[5],inactive
same,outcome,[6],inactive
same,outcome,[7],inactive
same,outcome,[8],inactive
same,outcome,[18],inactive
same,outcome,[9],inactive
same,outcome,[10],inactive
same,outcome,[11],inactive
same,outcome,[13],inactive
same,AC50,[19],71.2 µM (active)
same,outcome,[20],inactive
same,outcome,[14],inactive
same,outcome,[15],inactive
same,outcome,[17],inactive
CCCCCCCCCCCCCCCCCC(=O)OCC(CC)CCCC (stereo not drawn),outcome,[1],inactive
same,outcome,[2],inactive
same,outcome,[3],inactive
same,outcome,[4],inactive
same,outcome,[5],inactive
same,outcome,[6],inactive
same,outcome,[7],inactive
same,outcome,[8],inactive
same,outcome,[18],inactive
same,outcome,[9],inactive
same,outcome,[10],inactive
same,outcome,[11],inactive
same,outcome,[13],inactive
same,outcome,[14],inactive
same,outcome,[15],inactive
same,outcome,[16],inactive
C#C[C@]1(O)CC[C@H]2[C@@H]3CCC4=Cc5oncc5C[C@]4(C)[C@H]3CC[C@@]21C,AC50,[1],20.1 µM (active)
same,AC50,[2],8.09 µM (active)
same,outcome,[3],inactive
same,outcome,[4],inactive
same,AC50,[5],61.3 µM (active)
same,AC50,[6],57.6 µM (active)
same,AC50,[7],14.8 µM (active)
same,outcome,[8],inactive
same,AC50,[9],22 µM (active)
same,outcome,[10],inactive
same,outcome,[11],inactive
same,AC50,[12],4.54 µM (active)
same,AC50,[19],0.412 µM (active)
same,AC50,[14],42.1 µM (active)
C=CCOc1nc(OCC=C)nc(OCC=C)n1,outcome,[1],inactive
same,AC50,[2],17.2 µM (active)
same,outcome,[3],inactive
same,outcome,[4],inactive
same,outcome,[5],inactive
same,outcome,[6],inactive
same,outcome,[7],inactive
same,outcome,[8],inactive
same,outcome,[18],inactive
same,outcome,[9],inactive
same,outcome,[10],inactive
same,outcome,[11],inactive
same,outcome,[12],inactive
same,outcome,[14],inactive
same,outcome,[15],inactive
